Laboratory results from PubChem BioAssay AID1159580 (chemical genetic matrix, 2015).
Several values for one entry are separate records, joined by “and”; a condition that tells them apart may be missing. Equal values may be shown once. Among all 5,500 compounds or so, about 2,000 (36%) were called active. Not shown: some 18% with an inconclusive outcome. Rule as the data show it: active = normalized growth mostly below about 0.91 (no sharp cut-off); inconclusive = no clear call, values can overlap the other calls; inactive = mostly above about 0.92. This is one part of the list.

Test: chemical genetic growth profiling, strain panel (AID 1159580);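 also: tested at 20 µM; growth read once vehicle control cultures reached saturation at 30 °C; 1 = growth at the plate median or of vehicle wells; lower values mean less growth of the strain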
Conditions: S. cerevisiae deletion strains, growth OD

Measured: normalized growth

CC1=C(/C=C/C(C)=C/C=C/C(C)=C/CO)C(C)(C)CCC1
inactive: locus YAL013W, strain DEP1, stronger effect = lower value 1 | locus YAL021C, strain ccr4, stronger effect = lower value 1.05 | locus YAL026C, strain drs2, stronger effect = lower value 1.03 | locus YAL030W, strain snc1, stronger effect = lower value 0.995 | locus YBL061C, strain skt5, stronger effect = lower value 1.02 | locus YBR009C, strain hhf1, stronger effect = lower value 0.961 | locus YBR021W, strain FUR4, stronger effect = lower value 1.01 | locus YBR023C, strain chs3, stronger effect = lower value 1.01 | locus YBR171W, strain sec66, stronger effect = lower value 1.01 | locus YBR229C, strain ROT2, stronger effect = lower value 0.969 | locus YBR231C, strain swc5, stronger effect = lower value 0.983 | locus YBR279W, strain paf1, stronger effect = lower value 1 | locus YCL011C, strain gbp2, stronger effect = lower value 1.04 | locus YCL016C, strain dcc1, stronger effect = lower value 1.04 | locus YCL029C, strain bik1, stronger effect = lower value 1 | locus YCL061C, strain MRC1, stronger effect = lower value 1.01 | locus YCL069W, strain vba3, stronger effect = lower value 1.01 | locus YCR088W, strain abp1, stronger effect = lower value 1.03 | locus YDL005C, strain med2, stronger effect = lower value 1.02 | locus YDL035C, strain GPR1, stronger effect = lower value 0.982 | locus YDL040C, strain nat1, stronger effect = lower value 0.998 | locus YDL074C, strain BRE1, stronger effect = lower value 0.938 | locus YDL101C, strain DUN1, stronger effect = lower value 0.977 | locus YDL134C, strain PPH21, stronger effect = lower value 1.02 | locus YDL185W, strain tfp1, stronger effect = lower value 0.997 | locus YDL192W, strain arf1, stronger effect = lower value 1 | locus YDR001C, strain nth1, stronger effect = lower value 1.01 | locus YDR069C, strain doa4, stronger effect = lower value 1.04 | locus YDR101C, strain arx1, stronger effect = lower value 0.993 | locus YDR137W, strain rgp1, stronger effect = lower value 1.03 | locus YDR150W, strain NUM1, stronger effect = lower value 1 | locus YDR159W, strain sac3, stronger effect = lower value 0.968 | locus YDR162C, strain NBP2, stronger effect = lower value 0.993 | locus YDR195W, strain ref2 0.988 | locus YDR297W, strain sur2, stronger effect = lower value 1 | locus YDR318W, strain mcm21, stronger effect = lower value 1 | locus YDR334W, strain swr1, stronger effect = lower value 1.02 | locus YDR335W, strain msn5, stronger effect = lower value 1.02 | locus YDR388W, stronger effect = lower value 1 | locus YDR392W, strain spt3, stronger effect = lower value 0.965 | locus YDR502C, strain sam2, stronger effect = lower value 1 | locus YEL003W, strain gim4, stronger effect = lower value 1 | locus YEL037C, strain rad23, stronger effect = lower value 1 | locus YEL061C, strain CIN8 (second series), stronger effect = lower value 1.01 | locus YEL061C, strain CIN8, stronger effect = lower value 0.992 | locus YER015W, strain faa2, stronger effect = lower value 1.01 | locus YER016W, strain bim1, stronger effect = lower value 1.06 | locus YER110C, stronger effect = lower value 0.999 | locus YER111C, strain swi4, stronger effect = lower value 1 | locus YER155C, strain BEM2 (second series), stronger effect = lower value 1.07 | locus YER155C, strain BEM2, stronger effect = lower value 1.01 | locus YER167W, strain BCK2, stronger effect = lower value 1 | locus YFR010W, strain ubp6, stronger effect = lower value 0.988 | locus YGL078C, strain dbp3, stronger effect = lower value 1.01 | locus YGL086W, strain mad1, stronger effect = lower value 0.983 | locus YGL167C, strain pmr1, stronger effect = lower value 1.01 | locus YGL173C, strain kem1, stronger effect = lower value 0.971 | locus YGL227W, strain vid30, stronger effect = lower value 1 | locus YGL240W, strain doc1, stronger effect = lower value 1.01 | locus YGL248W, strain PDE1, stronger effect = lower value 0.965 | locus YGL253W, strain hxk2, stronger effect = lower value 0.993 | locus YGR078C, strain PAC10, stronger effect = lower value 0.967 | locus YGR135W, strain pre9, stronger effect = lower value 1 | locus YGR252W, strain gcn5, stronger effect = lower value 0.985 | locus YHR013C, strain ard1, stronger effect = lower value 1.04 | locus YHR027C, strain rpn1, stronger effect = lower value 1.01 | locus YHR030C, strain SLT2, stronger effect = lower value 1.01 and 0.999 | locus YHR079C, strain IRE1 (second series), stronger effect = lower value 1.01 | locus YHR079C, strain IRE1, stronger effect = lower value 1.04 | locus YHR094C, strain hxt1, stronger effect = lower value 1.01 | locus YHR129C, strain ARP1, stronger effect = lower value 1.01 | locus YHR142W, strain chs7, stronger effect = lower value 1 | locus YHR200W, strain rpn10, stronger effect = lower value 1 | locus YIL066C, strain RNR3, stronger effect = lower value 0.964 | locus YIL073C, strain SPO22, stronger effect = lower value 1.01 | locus YIL125W, strain kgd1, stronger effect = lower value 0.995 | locus YIR030C, strain dcg1, stronger effect = lower value 0.998 | locus YJL092W, strain hpr5, stronger effect = lower value 1 | locus YJL095W, strain BCK1 (second series), stronger effect = lower value 1 | locus YJL095W, strain BCK1, stronger effect = lower value 0.924 and 1.01 | locus YJL115W, strain asf1, stronger effect = lower value 1.01 | locus YJL129C, strain trk1, stronger effect = lower value 0.985 | locus YJL134W, strain LCB3, stronger effect = lower value 1.01 | locus YJL154C, strain vps35, stronger effect = lower value 1.02 | locus YJL164C, strain tpk1, stronger effect = lower value 0.993 | locus YJL166W, strain qcr8, stronger effect = lower value 0.967 | locus YJL168C, strain set2, stronger effect = lower value 0.997 | locus YJL187C, strain SWE1 (second series), stronger effect = lower value 0.96
